# Sampled rows, rich in hits. Any-hit rate of the full collection: about 5.4%.
# p53 reactivator – mutant p53 re-activation in reporter cells; H1299 p53-A138V BP100-luciferase reporter, luminescence, 24 h; 320,000 compounds, 0.063% hits; Potency, µM (series often up to 92.2 µM), inactives show at the highest dose activity change, positive = activation, hits mostly activators; also: potency is read from the fitted curve at half-maximal effect; % of control where 0% means no effect; nearly all actives have a fitted effect of over 45% in size
#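 H1299 (p53-null), stable ts p53-A138V + BP100-Luc; 1000 cells/well, Opti-MEM/10% FBS; cpd 4 pt, 1:5; 24 h, 37 deg C, 5% CO2; detection reagent 10 min RT; luminescence.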
# CtBP-E1A blk – inhibitors of CtBP/E1A interaction. AlphaScreen GST-E1A/His-CtBP binding, 1536-well; active compounds read low. activity change, % (concentration not given with the values). 340,000 compounds, 0.49% hits. AID 651724; in the data active = activity change below about -65%; inconclusive = mostly about -30% to -63%; also: % is scaled to controls: 0 for no effect and ±100 for the full control effect
#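 GST-E1A and His-tagged CtBP (125 nM each as 5X stock) were preincubated with pin-transferred compound for 2 h at 37 °C in the dark, then glutathione donor and nickel acceptor beads were added for 1 h before AlphaScreen reading.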
# VP16 counter – counter-screen for ROR gamma inhibitors: Gal4-VP16 reporter | Drosophila S2 Gal4-VP16 UAS-luciferase, luminescence, 20 h | Potency, µM (series often up to 53.6 µM), for inactives: at the highest dose activity, negative = inhibition, most hits filed as inhibitors | 310,000 compounds, 3.5% hits;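 also: Gal4-VP16 expression switched on by copper sulfate through the metallothionein promoter; potency is read from the fitted curve at half-maximal effect; % is scaled to controls: 0 for no effect and ±100 for the full control effect; nearly all actives have a fitted effect of over 50% in size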
# RORgamma inh – inhibitors of mouse ROR gamma transcriptional activity. P51450. 310,000 compounds, 5.4% hits. Drosophila S2 Gal4-RORgamma UAS-luciferase reporter, 20 h. Potency, µM (highest dose often 53.6 µM), for the others: top-dose activity change, negative = inhibition, usual class: inhibitors; also: potency is read from the fitted curve at half-maximal effect; % is scaled to controls: 0 for no effect and ±100 for the full control effect; nearly all actives have a fitted effect of over 60% in size
# Target sequence (P51450 whole entry, looked up, the tested form may be a part): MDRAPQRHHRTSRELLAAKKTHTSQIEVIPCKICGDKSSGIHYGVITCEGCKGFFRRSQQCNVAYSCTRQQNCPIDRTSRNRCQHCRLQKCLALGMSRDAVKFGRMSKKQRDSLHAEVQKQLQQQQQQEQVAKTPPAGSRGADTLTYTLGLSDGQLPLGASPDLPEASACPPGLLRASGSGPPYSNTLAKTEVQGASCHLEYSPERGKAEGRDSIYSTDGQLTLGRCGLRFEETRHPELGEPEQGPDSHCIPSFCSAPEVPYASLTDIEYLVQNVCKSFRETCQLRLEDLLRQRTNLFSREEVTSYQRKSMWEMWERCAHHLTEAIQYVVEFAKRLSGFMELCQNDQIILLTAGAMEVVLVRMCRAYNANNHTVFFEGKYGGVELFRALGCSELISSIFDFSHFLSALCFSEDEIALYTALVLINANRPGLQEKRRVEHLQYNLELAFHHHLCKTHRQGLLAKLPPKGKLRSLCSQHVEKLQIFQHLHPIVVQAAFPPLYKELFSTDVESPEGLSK
#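 Luminescence from a UAS-regulated Photinus luciferase reporter in stably transfected Drosophila Schneider cells is measured; decreased signal marks ROR gamma inhibition. Fusion expression is induced by 700 uM copper sulfate for 20 hr.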
# Six1-Eya2 blk – Six1/Eya2 interaction inhibition; Q15475+O00167; AlphaScreen GST-Six1/His-Eya2 binding, biochemical; active compounds read low; activity change, % (concentration not given with the values); 360,000 compounds, 0.56% hits; AID 651725; in the data active = activity change below about -65%; inconclusive = mostly about -30% to -63%; also: % is scaled to controls: 0 for no effect and ±100 for the full control effect
#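 AlphaScreen with GST-Six1 and His-Eya2 (5X mix: 250 nM and 500 nM), glutathione donor and nickel acceptor beads; buffer 50 mM Tris pH 8.0, 300 mM NaCl, 1 mM TCEP; 1 h at 37 C in the dark.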
# * = called active by the depositor; ? = inconclusive; nt = no result shown; [ ] = dose if it differs, or a comment. Unless noted, calls follow the shape of the dose curve; as a rule, active = well fitted curve in the direction sought with a large enough effect; inconclusive = small, poorly fitted or top-dose-only effect, or another doubt; inactive = no such curve, though single readings can be large; an effect the other way counts as inactive or inconclusive.
SMILES,p53 reactivator,CtBP-E1A blk,VP16 counter,RORgamma inh,Six1-Eya2 blk
c1ccc2oc(C3=NNC(=NC4CC4)SC3)cc2c1,54.6%,-24.6,11.2µM*,3.55µM*,-14.8
N#C/C(=N\Nc1ccc(S(=O)(=O)N2CCOCC2)cc1)C(N)=S,3.8%,-11.0,-1.6%,?,-1.1
COc1cc(C)c(NC(=S)Nc2cccc(Cl)c2C)cc1OC,-12.3%,-7.0,?,12.6µM*,1.8
CC(=O)OCC1OC(Sc2cccc3cccnc23)C(OC(C)=O)C(OC(C)=O)C1OC(C)=O (stereo not drawn),-7.5%,-85.3*,-0.4%,?,-85.2*
O=C(c1ccc(Cl)c(S(=O)(=O)N2CCCCCC2)c1)N1CCCC1,-2.8%,0.1,-0.1%,4.9%,7.7
O=C(CSc1ncccc1C(=O)O)c1ccc2ccccc2c1,-5.9%,-0.6,2.24µM*,11.2µM*,1.5
O=C(N/N=C/c1ccc([N+](=O)[O-])o1)c1cc(-c2ccc(-c3ccccc3)cc2)nc2ccccc12,-1.2%,-26.8,1.12µM*,0.708µM*,-28.2
N#CC1=C(N)Oc2n[nH]c(-c3cccnc3)c2C1c1ccc([N+](=O)[O-])o1 (stereo not drawn),-19.4%,-8.0,?,6.31µM*,-14.8
O=C(Oc1cccccc1=O)c1ccccc1,3.1%,nt,?,10µM*,0.7
O=C(CC(C(=O)NCc1ccccc1)c1nc2ccccc2c(=O)[nH]1)NCc1ccccc1 (stereo not drawn),6.1%,nt,-19.9%,5.5%,-8.8
Nc1nc(-c2ccco2)nn1C(=O)c1ccc([N+](=O)[O-])cc1,2.5%,-0.5,-7.0%,-6.7%,9.9
Cc1cc(C(=O)Nc2ccc(S(=O)(=O)N3CCOCC3)cc2)ccc1[N+](=O)[O-],3.1%,nt,-4.3%,?,-17.7
Cc1ccc2nc(-c3ccc(NC(=O)Cc4cccs4)cc3)[nH]c2c1,3.0%,8.9,?,?,3.9
O=C(NC1CCSC1)c1cccc(Cl)c1 (stereo not drawn),-0.9%,0.0,9.6%,2.0%,9.4
Cc1ccc(Nc2nc3ccccc3[nH]2)nc1,?,-15.3,5.01µM*,5.01µM*,-8.1
COc1cccc(N2CCN(C(=O)CSc3ccc(F)cc3)CC2)c1,4.7%,-6.8,10.4%[10 µM],29.1%,3.0
c1ccc(-c2nc(CSc3n[nH]c(-c4cccs4)n3)cs2)cc1,6.8%,-3.8,4.7%,31.6µM*,-3.0
O=C(C1CCCN(C2CC(=O)N(c3ccc(Cl)cc3)C2=O)C1)N1CCCC1 (stereo not drawn),3.8%,1.7,1.7%,3.8%,-3.5
CC(=O)OC[C@@H]1O[C@H](C/C=N\O[C@@H](C)c2cn([C@H](CO)Cc3ccccc3)nn2)C=C[C@@H]1OC(C)=O,nt,nt,8.1%[10 µM],1.4%[10 µM],nt
C=CCn1c(NCc2ccco2)nc2ccccc21,nt,9.7,18.0%,16.1%,-2.5
COc1cc(F)c(S(=O)(=O)N2CCOc3ccccc32)cc1OC,-2.4%,-24.3,6.0%,-8.7%,-17.6
N#CCCn1c(=O)c(-c2ccc(F)cc2)nc2cnc(Oc3ccccc3)nc21,nt,nt,-0.9%,-10.9%,nt
CCOC(=O)C1CCN(C2=C(NS(=O)(=O)c3ccc(Cl)cc3)C(=O)c3ccccc3C2=O)CC1,6.4%,-81.5*,0.3%,-5.5%,?
CC(C)(C)C1CCC(=NNC(=S)NCc2ccccc2)CC1 (stereo not drawn),-0.1%,-12.8,?,10µM*,-7.1
COc1ccc(CNc2ncncc2-c2ccccc2C(F)(F)F)c(OC)c1,nt,nt,3.5%,10.8%,nt
Cc1cc(C)nc(Nc2nc(C)c3cc4c(cc3n2)OCO4)n1,-23.5%,-6.2,7.08µM*,7.08µM*,1.6
COc1ccc(-n2c(C(C)(C)C)csc2=Nc2c(C)n(C)n(-c3ccccc3)c2=O)cc1,4.3%,11.0,-2.2%,4.2%,8.3
C=CCn1c(NC(=O)c2ccco2)nc2ccccc21,-16.8%,-3.7,3.55µM*,3.98µM*,-3.4
Cc1sc2ncnc(NCC3COc4ccccc4O3)c2c1C (stereo not drawn),-5.0%,-3.0,1µM*,?,2.8
